The entries come from a sample that favours hits as a whole.
Pf Dd2 inh: inhibitors of Plasmodium falciparum Dd2 growth; P. falciparum Dd2 growth, SYBR Green, 72 h; Potency, µM (doses to about 28.9 µM), without a hit: at the highest dose activity, negative = inhibition, most hits filed as inhibitors; 4.3% of 120,000 active; active = well fitted inhibition curve with a large enough effect;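 note: plate controls were DMSO vehicle for no effect and reference drug for full effect; nearly all actives have a fitted effect of over 65% in size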
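Infected erythrocytes (Dd2, 0.3% parasitemia, 2.5% hematocrit final) are added to compound in RPMI-1640/Albumax II medium, grown 72 h at 37C in low oxygen, then lysed with saponin/Triton-X containing SYBR Green and read by fluorescence.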
* marks the source's active call; other numbers are inactive results; i = inactive; [ ] = remark or other dose. Potency is the fitted concentration of half-maximal effect.

SMILES	Pf Dd2 inh
COc1ccc(NC(=O)C(NC(=O)/C=C\c2ccc3c(c2)OCO3)c2ccccc2)cc1 (stereo not drawn)	10µM*
COc1ccc(-c2cc(CC3(NCc4ccccc4)COC3)no2)cc1	i
COCC(=O)N[C@H]1C[C@@H](c2nc(-c3ccc4c(c3)OCO4)no2)N(C)C1	i
COCc1ccc2c(c1)c(OC(C)(C)C(=O)NCCCn1ccnc1)nn2Cc1cccnc1	13.2%
C#CCNC(=O)C[C@@H]1C[C@@H](C(C)C)[C@H](CNC(=O)NC2CCCCC2)C=C1C	-5.4%[44.1 µM]
O=C(c1cccc(F)c1)N1CCN2C(=O)N(C3CCCCC3)C(=O)[C@@H]2C1	i
Cc1nc(C)c(C(=O)N2CCCC(COc3ccccc3C(=O)N3CCCC3)C2)s1 (stereo not drawn)	-0.8%
CC(C)CN1C(=O)c2ccccc2C(C(=O)Nc2ccc(C(N)=O)cc2)C12CCCCC2 (stereo not drawn)	12.6µM*
O=C(NCC(F)(F)F)c1cc(C2CC2)nc2onc(C3CCCNC3)c12 (stereo not drawn)	2.4%
Cc1cccc(NC(=O)CSc2nnc(C)c(=O)[nH]2)c1	49.1%
CN(C)C[C@@H]1CN(c2ccccn2)C[C@H]1NC(=O)c1ccoc1	-7.5%
Cc1nc(-c2c3n(c(=O)n(CC(=O)Nc4ccc(Cl)cc4F)c2=O)CCCC3)no1	-13.0%
Cc1nc2ncnn2c(C)c1CCC(=O)NCC1CCOc2ccccc2C1 (stereo not drawn)	6.3%
CN1C(=O)CC(C(=O)O)C12CCN(Cc1cccc(-c3ccccc3)c1)CC2 (stereo not drawn)	-16.1%
CCOc1ccc(C(=O)N2CCC3(CC2)NC(=O)N(Cc2ccc(F)cc2)C3=O)cc1	i
CC(C)(O)C1CCCN(C(=O)c2cc(COc3ccccc3F)[nH]n2)C1 (stereo not drawn)	-5.1%
O=C1CC2(CCN([S+](=O)([O-])c3cccc(C(F)(F)F)c3)CC2)Oc2cc(Cl)ccc21	i
CC(C)CN1C(=O)c2ccccc2C(C(=O)NCc2ccco2)C12CCCC2 (stereo not drawn)	-20.6%
O=C(NCCc1ccccc1)c1ccc(CSc2nc3cccnc3n2Cc2ccc(F)cc2)cc1	8.91µM*
CCOc1ccccc1NC(=O)C(=O)c1cc(C)n(-c2cccc(C)c2C)c1C	7.08µM*
CN[C@@H](CC(C)C)C(=O)N[C@H]1CCN2C(=O)c3cc(-c4ccc(OC)cc4OC)ccc3NC(=O)[C@@H]2C1	-8.3%
O=C(CSc1nc2cc(C(=O)NC3CCCC3)ccc2c(=O)n1CC1CCCO1)c1cccc(Cl)c1 (stereo not drawn)	10µM*
CCOCC(=O)N1CCC(N2CC3CC(C2)[C@H]2CCCC(=O)N2C3)CC1 (stereo partly drawn)	4.2%
O=C(c1ccc(F)cc1)N1CCCC2(CN[S+](=O)([O-])c3ccccc3N2)C1 (stereo not drawn)	8.8%
COc1ccc(-c2noc([C@@H]3C[C@@H](O)CN3Cc3cccnc3)n2)cc1	-24.1%[44.1 µM]
SMILES	Pf Dd2 inh
CN(C)c1ccc(C(=O)NC2CCN(c3cn[nH]c(=O)c3)CC2)cc1	i
O=C(c1ccccc1OCC1CCCN(C2CCCCC2)C1)N1CCOCC1 (stereo not drawn)	-24.0%
O=C(c1ccncc1)N1CCC(N2C(=O)C(OCC3CC3)C23CCOCC3)CC1 (stereo not drawn)	20.1%
COCCNC(=O)c1ccc(-n2c(-c3ccccc3)cc3c2CCC(C)C3)cc1 (stereo not drawn)	-30.7%
Cc1cc(NC(=O)CCS(=O)(=O)c2cc(Br)cc3c2N(C(=O)C2CC2)CC3)ccc1Br	4.47µM*
O=C(CC(c1ccc(F)cc1)c1cn(Cc2ccccc2)c2ccc([N+](=O)[O-])cc12)N1CCOCC1 (stereo not drawn)	0.178µM*
Cc1cccc(C)c1Nc1sc(C(=O)c2ccccc2)c(N)c1S(=O)(=O)c1ccccc1	i
Cc1ncccc1OCC1CN(Cc2cccc(C(F)(F)F)c2)C(=O)c2c(ccnc2-c2ccc(OCC(=O)O)cc2)O1 (stereo not drawn)	-3.8%
COc1cc2c(cc1OC)C(CNC(=O)Nc1ccc(C)cc1)N(C(=O)NC(C)C)CC2 (stereo not drawn)	-9.8%
Cc1noc(C)c1[S+](=O)([O-])N1CCn2c(nnc2-c2ccncc2)C1	72.1%
COc1cccc(-c2ccccc2NC(=O)C2CCN(Cc3cc(OC)ccc3O)CC2)c1	2.24µM*
COc1cc(C(=O)Nc2ccc3nc(SCc4ccccc4)sc3c2)cc(OC)c1OC	i
COc1ccc(C(=O)N2CC[C@H](c3nnc(-c4ccccc4)o3)C2)cc1	-16.9%[44.1 µM]
FC(F)(F)c1ccc(O[C@H]2COCCN(c3nc4ccccc4o3)C2)nc1	i
Cc1ccc(NC(=O)Cn2nc(Cc3ccncc3)c3ccccc3c2=O)c(Cl)c1	5.7%
CCCn1cc(C(=O)N2CCN(S(=O)(=O)N3CCCC3)CC2)c(C)n1	-11.0%
COc1ccc(-c2nnc3ccc(Nc4cccc(OC)c4)nn23)nc1	10µM*
COc1ccccc1OCC(=O)Nc1nc2c(s1)CC(C)CC2 (stereo not drawn)	86.5%
Cn1ncc2c(NCc3noc(-c4cccs4)n3)nc(C(C)(C)C)nc21	i
O=C(Nc1cccc(-c2nnc3n2CCCC3)c1)c1nccc2ccccc12	4.47µM*
CC1=C(C(=O)OC(C)C)C(c2cccc(F)c2)N2C(CC(=O)NCc3ccco3)=CSC2=N1 (stereo not drawn)	-15.6%
Cc1ccccc1-n1nc(-c2c(C)nc3scc(CC(=O)N4CCCC4)n3c2=O)cc1C	i
COc1ccc(NC(=O)CCS(=O)(=O)c2cc(Br)cc3c2N(C(C)=O)CC3)c(OC)c1	i
Cc1nc2c(c(-c3ccc(Cl)cc3)n1)CCN(C(=O)c1ccccc1C)CC2	-15.5%
Cc1ccc(Cl)cc1N(C)C(=O)c1cc2c(Cl)nc3ccccc3c2s1	19.6%
SMILES	Pf Dd2 inh
CCn1nccc1C(=O)N1C[C@@H](COC)[C@H](c2nc(C3CC3)no2)C1	33.2%
O=C(c1cc2ccccc2[nH]1)N1CCN(c2cc(-c3ccccc3)[nH]n2)CC1	i
COC[C@@H]1[C@H](C(=O)N2CCN(c3ccc(F)cc3)CC2)CCC(=O)N1C	6.5%
Cc1ccc(NC(=O)C(=O)NCC2(c3ccccc3)CCCC2)cc1C	2.9%
Cc1nc2c(c(-c3ccc(O)cc3)n1)CN(Cc1ccc(C(F)(F)F)cc1)CC2	-3.0%
CC[C@H]1CN(C(=O)C(C)(C)C)CC[C@H]1CC(=O)NCc1ccc(F)cc1	i
CCc1ccc(S(=O)(=O)c2cn(C)c3cc(N4CCCC4)c(F)cc3c2=O)cc1	-10.3%
COc1ccc2c(c1)c(=O)c(S(=O)(=O)c1ccc(Cl)cc1)cn2C	-27.8%
O=C1CC(c2ccccc2)N(C(=O)CNS(=O)(=O)c2ccc3c(c2)OCCO3)CCCCCN1 (stereo not drawn)	i
CN(C)c1ccc(CNC(=O)C2CCN(Cc3cc4ccccc4n3Cc3ccccc3)CC2)cc1	11.2µM*
O=C1CCN(C2CCCC2)CCCC(c2nc(-c3cccnc3)no2)CCN1 (stereo not drawn)	0.708µM*
Cc1ccc(NC(=O)Cn2c(-c3ccc(F)cc3)nc(C)c(CCO)c2=O)c(Cl)c1	i
COCC(=O)NC[C@H]1CCN(Cc2ccc(OC)cc2)C[C@H]1N(C)C	9.0%
Cc1ccc(C(=O)N2CC(c3nnc(C(C)C)o3)C3(CCOCC3)C2)cc1 (stereo not drawn)	11.7%
Cc1cc(F)ccc1OC1CN([S+](=O)([O-])c2ccccc2)C1	i
CCc1noc(-c2cccn3c(CNC(=O)c4ccc(F)cc4)nnc23)n1	-20.3%
Cc1ccc(/C=C/C(=O)Nc2ccc3nc(N4CCC(C)CC4)cc(C)c3c2)cc1	-5.4%
Cc1ccc(C(=O)N2CCCC3(CC(c4cccnc4)=NO3)C2)cc1 (stereo not drawn)	i
CC(C)NC(=O)C1CCCN(c2ncnc3onc(-c4ccc(F)cc4)c23)C1 (stereo not drawn)	-2.8%
COc1ccc(CNC(=O)c2cc3cn(C4CC4)cc3s2)cc1OC	i

Assay outcomes (PubChem)
